The values that follow come from PubChem BioAssay (NCI).

Among the test systems are SR leukemia; RPMI-8226 leukemia; OVCAR-8 ovarian; OVCAR-5 ovarian; OVCAR-4 ovarian; SK-OV-3 ovarian; IGROV1 ovarian; OVCAR-3 ovarian; HS 578T breast; NCI/ADR-RES ovarian; T-47D breast; BT-549 breast; MDA-MB-435 melanoma; SW-620 colon; MCF7 breast; HCT-116 colon; HCC-2998 colon; KM12 colon.
What all share (experiment): NCI-60 one-dose screen, 48 h (100 = growth as untreated, 0 = no growth, -100 = all killed)
Holding throughout (conditions): 10 µM unless noted

The panel holds about 83,000 compounds, 20% with a hit somewhere; the sample as a whole holds those more often.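 Growth was measured after 48 h exposure to one concentration of compound in 96-well plates. Values under 10 count as active.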 Unmarked numbers belong to inactive results. Calls of active or inactive are those of the source.

For `O=C(O)c1ccc(-n2cc(CNc3cccc(Cl)c3)c(-c3ccc(F)cc3)n2)cc1`, the growth in the test on SR leukemia is 130%; with RPMI-8226 leukemia it was 89.2%; with OVCAR-8 ovarian, 96.3%; in the test on OVCAR-5 ovarian, 112%; in the test on OVCAR-4 ovarian it was 100%; in the test on SK-OV-3 ovarian it was 106%. The growth in the test on IGROV1 ovarian was 102%; with OVCAR-3 ovarian, 106%; with HS 578T breast it was 106%; in the test on NCI/ADR-RES ovarian, 97.9%; in the test on T-47D breast it was 92.1%; in the test on BT-549 breast, 108%. The growth in the test on MDA-MB-435 melanoma was 102%; with SW-620 colon, 110%; in the test with MCF7 breast, 70%; with HCT-116 colon, 89.2%; in the test with HCC-2998 colon, 105%; in the test with KM12 colon, 94.2%.
For the compound `Cn1ccnc1C(=O)/C=C/C=C/c1ccc(C(=O)Nc2ccc(F)cc2)cc1`, the growth in the test with SR leukemia was 10.8%; in the test with RPMI-8226 leukemia, -5.49% (active); with OVCAR-8 ovarian it was 13.6%; with OVCAR-5 ovarian it was 33.7%; in the test with OVCAR-4 ovarian, 45.7%; in the test with SK-OV-3 ovarian, 67.1%. The growth is 10.5% with IGROV1 ovarian; 5.1% (active) with OVCAR-3 ovarian; 39.1% with HS 578T breast; 26.7% with NCI/ADR-RES ovarian; 28.2% with T-47D breast; 36.3% with BT-549 breast. Moreover, the growth was 4.45% (active) in the test with MDA-MB-435 melanoma; -2.98% (active) in the test on SW-620 colon; 13.3% in the test with MCF7 breast; -36.3% (active) in the test on HCT-116 colon; 66.4% in the test on HCC-2998 colon; 17.1% with KM12 colon.
For the compound `O=C(Cn1cc[n+](CC(=O)c2ccc(-c3ccccc3)cc2)c1)Nc1cccc2cccnc12`, the growth is 53.9% in the test on SR leukemia; 33.5% with RPMI-8226 leukemia; 76.6% in the test with OVCAR-8 ovarian; 90.6% in the test on OVCAR-5 ovarian; 32.9% in the test on OVCAR-4 ovarian; 80% with SK-OV-3 ovarian. Besides, the growth with IGROV1 ovarian was 27.3%; in the test with OVCAR-3 ovarian, 50.1%; in the test on HS 578T breast, 75.8%; in the test with NCI/ADR-RES ovarian, 97.9%; in the test on T-47D breast, 40.4%; with BT-549 breast, 57.4%. Further, the growth is 79.3% in the test on MDA-MB-435 melanoma; 85% in the test on SW-620 colon; 51.4% in the test on MCF7 breast; 72.4% in the test on HCT-116 colon; 51.7% in the test on HCC-2998 colon; 31.6% with KM12 colon.
As to `Cc1ccc(NC(=O)CNc2cc(C(N)=O)cc(F)c2C)c(Cl)c1`, the growth with SR leukemia is 95.2%; in the test with RPMI-8226 leukemia it was 90.6%; in the test with OVCAR-8 ovarian it was 99.9%; in the test on OVCAR-5 ovarian, 87.9%; with OVCAR-4 ovarian it was 75.2%; in the test with SK-OV-3 ovarian it was 104%. Besides, the growth with IGROV1 ovarian was 70.6%; with OVCAR-3 ovarian, 111%; with HS 578T breast, 92.8%; in the test with NCI/ADR-RES ovarian, 105%; in the test with T-47D breast, 104%; in the test on BT-549 breast, 102%. The growth with MDA-MB-435 melanoma was 97.4%; in the test on SW-620 colon, 96.8%; with MCF7 breast, 87.2%; with HCT-116 colon it was 96.3%; with HCC-2998 colon it was 122%; in the test with KM12 colon, 99.1%.
For the compound `COc1ccc(NC(=O)CSc2nnc(-c3ccc4nc(-c5ccc(OC)c(OC)c5)[nH]c4c3)o2)cc1OC`, the growth in the test on SR leukemia is 104%; with RPMI-8226 leukemia it was 98.6%; in the test on OVCAR-8 ovarian, 101%; with OVCAR-5 ovarian it was 95.2%; with OVCAR-4 ovarian, 106%; in the test with SK-OV-3 ovarian, 120%. Further, the growth in the test on IGROV1 ovarian was 91.3%; in the test on OVCAR-3 ovarian, 108%; in the test on HS 578T breast it was 97.5%; in the test with NCI/ADR-RES ovarian, 96.1%; with T-47D breast, 90.3%; with BT-549 breast, 90.7%. The growth was 102% in the test on MDA-MB-435 melanoma; 105% in the test with SW-620 colon; 91.9% in the test with MCF7 breast; 98.1% in the test on HCT-116 colon; 111% in the test on HCC-2998 colon; 101% in the test with KM12 colon.
In the case of `CC1(C)CC[C@]2(C(=O)N3CCOCC3)CC[C@]3(C)C(=CC[C@@H]4[C@@]5(C)C/C(=C/c6ccccn6)C(=O)C(C)(C)[C@@H]5CC[C@]43C)[C@@H]2C1`, the growth with SR leukemia was 22.5%; in the test with RPMI-8226 leukemia it was 15.9%; in the test on OVCAR-8 ovarian it was 77.9%; in the test with OVCAR-5 ovarian it was 88.4%; in the test on OVCAR-4 ovarian, 36.1%; in the test with SK-OV-3 ovarian it was 108%. Moreover, the growth was 65.3% in the test on IGROV1 ovarian; 70.2% in the test with OVCAR-3 ovarian; 81.6% with HS 578T breast; 81.4% with NCI/ADR-RES ovarian; 53.4% with T-47D breast; 70% in the test on BT-549 breast. Further, the growth in the test on MDA-MB-435 melanoma is 68.6%; in the test with SW-620 colon it was 69.6%; with MCF7 breast it was 44%; with HCT-116 colon, 34.9%; in the test on HCC-2998 colon, 81.4%; with KM12 colon, 72.4%.
Turning to `CCCC(=O)NC(c1cccnc1)c1cc(C(C)(C)C)c2cccnc2c1O` (centres undefined), the growth in the test with SR leukemia is 11.5%; in the test with RPMI-8226 leukemia, 24.5%; with OVCAR-8 ovarian, 17.3%; in the test on OVCAR-5 ovarian it was 40.8%; with OVCAR-4 ovarian, 31.1%; with SK-OV-3 ovarian, 7.42% (active). The growth in the test on IGROV1 ovarian is 6.31% (active); with OVCAR-3 ovarian, 12.4%; in the test with HS 578T breast, 46.6%; in the test on NCI/ADR-RES ovarian, 21.2%; in the test with T-47D breast, 24.1%; with BT-549 breast, 24.8%. The growth with MDA-MB-435 melanoma was 30.2%; in the test with SW-620 colon, 34.2%; with MCF7 breast, 10.9%; in the test with HCT-116 colon it was 21.7%; with HCC-2998 colon, 51.4%; in the test on KM12 colon it was 18.8%.
Take `O=C(CSc1nc2ccccc2c(=O)n1-c1ccccc1)Nc1ccc(-c2nc3ccc([N+](=O)[O-])cc3[nH]2)cc1`: the growth with SR leukemia was 20.9%; in the test on RPMI-8226 leukemia it was 67.2%; in the test on OVCAR-8 ovarian, 75.5%; with OVCAR-5 ovarian, 86.1%; in the test on OVCAR-4 ovarian, 88.6%; in the test on SK-OV-3 ovarian, 106%. Moreover, the growth was 57.9% in the test on IGROV1 ovarian; 63.6% with OVCAR-3 ovarian; 77.1% in the test on HS 578T breast; 75.3% in the test with NCI/ADR-RES ovarian; 89.1% in the test with T-47D breast; 80% with BT-549 breast. In addition, the growth in the test with MDA-MB-435 melanoma is 80.1%; in the test on SW-620 colon, 43.7%; in the test with MCF7 breast, 40.6%; in the test on HCT-116 colon it was 67.4%; with HCC-2998 colon, 100%; with KM12 colon, 91.7%.
